Results taken from PubChem BioAssay (NCI).
Compounds without any hit were thinned out: in the full panel of roughly 83,000, 20% have a hit.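 Plates (96-well) were seeded with cells, treated with compound at one concentration, and incubated for 48 hours before percent growth was determined.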 The source made the active and inactive calls. How the source made its calls: active means growth percent below 10; inactive means the rest.

Legend:
Experiment in all cases: NCI-60 one-dose screen, 48 h (100 = growth as untreated, 0 = no growth, -100 = all killed)
Conditions in all cases: 10 µM unless noted
HCT-15 colon = test system: HCT-15 colon
HT29 colon = test system: HT29 colon
SNB-75 CNS = test system: SNB-75 CNS
SNB-19 CNS = test system: SNB-19 CNS
U251 CNS = test system: U251 CNS
PC-3 prostate = test system: PC-3 prostate
SK-MEL-5 melanoma = test system: SK-MEL-5 melanoma
UACC-62 melanoma = test system: UACC-62 melanoma
LOX IMVI melanoma = test system: LOX IMVI melanoma
SK-MEL-28 melanoma = test system: SK-MEL-28 melanoma
SK-MEL-2 melanoma = test system: SK-MEL-2 melanoma
EKVX NSCLC = test system: EKVX NSCLC
SN12C renal = test system: SN12C renal
UO-31 renal = test system: UO-31 renal
TK-10 renal = test system: TK-10 renal
ACHN renal = test system: ACHN renal
CAKI-1 renal = test system: CAKI-1 renal
A498 renal = test system: A498 renal
CCRF-CEM leukemia = test system: CCRF-CEM leukemia
MOLT-4 leukemia = test system: MOLT-4 leukemia

Measured: growth

O=C1COCCN1c1ccc(Nc2nc(Cl)nc(N3CCOCC3)n2)cc1
inactive: HCT-15 colon 91.8% | HT29 colon 89.4% | SNB-75 CNS 89.7% | SNB-19 CNS 95.9% | U251 CNS 101% | PC-3 prostate 96.8% | SK-MEL-5 melanoma 100% | UACC-62 melanoma 96% | LOX IMVI melanoma 93.8% | SK-MEL-28 melanoma 101% | SK-MEL-2 melanoma 91.6% | EKVX NSCLC 92.3% | SN12C renal 102% | UO-31 renal 93.5% | TK-10 renal 90.5% | ACHN renal 98.5% | CAKI-1 renal 89.2% | A498 renal 73.7% | CCRF-CEM leukemia 97% | MOLT-4 leukemia 96.3%

O=c1[nH]cnc2c1ccn2C1OC(CO)C(O)C1O (stereo not given)
inactive: HCT-15 colon 45.5% | HT29 colon 65.9% | SNB-75 CNS 74.6% | SNB-19 CNS 78.3% | U251 CNS 81.2% | PC-3 prostate 36.3% | SK-MEL-5 melanoma 83.1% | UACC-62 melanoma 73.3% | LOX IMVI melanoma 27.8% | SK-MEL-28 melanoma 91.2% | SK-MEL-2 melanoma 21.2% | EKVX NSCLC 79% | SN12C renal 63.1% | UO-31 renal 37.9% | TK-10 renal 52.7% | ACHN renal 27.8% | CAKI-1 renal 37.2% | A498 renal 57.5% | CCRF-CEM leukemia 64.1% | MOLT-4 leukemia 53.6%

CCOC(=O)c1cnc2ccc(Br)cc2c1Nc1cccc(S(N)(=O)=O)c1
inactive: HCT-15 colon 90.8% | HT29 colon 107% | SNB-75 CNS 80.6% | SNB-19 CNS 88% | U251 CNS 91.9% | PC-3 prostate 94.5% | SK-MEL-5 melanoma 89.1% | UACC-62 melanoma 103% | LOX IMVI melanoma 101% | SK-MEL-28 melanoma 109% | SK-MEL-2 melanoma 109% | EKVX NSCLC 96.2% | SN12C renal 97.3% | UO-31 renal 81.2% | TK-10 renal 105% | ACHN renal 96.2% | CAKI-1 renal 74.1% | A498 renal 66.5% | CCRF-CEM leukemia 102% | MOLT-4 leukemia 85.1%

N#Cc1c(Cl)nc(SCC2CO2)nc1-c1ccccc1 (stereo not given)
inactive: HCT-15 colon 110% | HT29 colon 111% | SNB-75 CNS 95.6% | SNB-19 CNS 106% | U251 CNS 104% | PC-3 prostate 110% | SK-MEL-5 melanoma 107% | UACC-62 melanoma 107% | LOX IMVI melanoma 98.4% | SK-MEL-28 melanoma 114% | SK-MEL-2 melanoma 70.1% | EKVX NSCLC 99.6% | SN12C renal 95.9% | UO-31 renal 66.1% | TK-10 renal 111% | ACHN renal 95.5% | CAKI-1 renal 87.9% | A498 renal 108% | CCRF-CEM leukemia 110% | MOLT-4 leukemia 113%

COc1ccc2c3ccnc(C(F)(F)F)c3n(CCCCN)c2c1
inactive: HCT-15 colon 62.9% | HT29 colon 22.6% | SNB-75 CNS 49.2% | SNB-19 CNS 68% | U251 CNS 46.4% | PC-3 prostate 22.8% | SK-MEL-5 melanoma 70.7% | UACC-62 melanoma 39.2% | LOX IMVI melanoma 32.3% | SK-MEL-28 melanoma 38.6% | SK-MEL-2 melanoma 55.3% | EKVX NSCLC 45.7% | SN12C renal 51.6% | UO-31 renal 13.4% | TK-10 renal 61.3% | ACHN renal 26.8% | CAKI-1 renal 29.6% | A498 renal 17% | CCRF-CEM leukemia 72.7% | MOLT-4 leukemia 51%

CCn1cc(-c2[nH]c(=S)ncc2-c2ccc(Cl)cc2)c(-c2ccc(Br)cc2)n1
inactive: HCT-15 colon 85.5% | HT29 colon 92.1% | SNB-75 CNS 99.1% | SNB-19 CNS 75.6% | U251 CNS 74.3% | PC-3 prostate 64.3% | SK-MEL-5 melanoma 86.4% | UACC-62 melanoma 76.7% | LOX IMVI melanoma 86.8% | SK-MEL-28 melanoma 73.7% | SK-MEL-2 melanoma 72% | EKVX NSCLC 85.7% | SN12C renal 85.1% | UO-31 renal 89.4% | TK-10 renal 109% | ACHN renal 91.1% | CAKI-1 renal 98.5% | A498 renal 106% | CCRF-CEM leukemia 97.8% | MOLT-4 leukemia 97.2%

Cc1cc(C)nc(SCC(=O)Nc2cccc(N=Cc3ccccc3O)c2)n1
inactive: HCT-15 colon 105% | HT29 colon 101% | SNB-75 CNS 81.9% | SNB-19 CNS 93% | U251 CNS 94.9% | PC-3 prostate 90.3% | SK-MEL-5 melanoma 103% | UACC-62 melanoma 94.1% | LOX IMVI melanoma 103% | SK-MEL-28 melanoma 106% | SK-MEL-2 melanoma 114% | EKVX NSCLC 97.9% | SN12C renal 96.5% | UO-31 renal 76.7% | TK-10 renal 106% | ACHN renal 99.2% | CAKI-1 renal 81.4% | A498 renal 82.5% | CCRF-CEM leukemia 88.6% | MOLT-4 leukemia 98.9%

Nc1cc(C(=O)O)[nH]c(=S)n1
inactive: HCT-15 colon 101% | HT29 colon 101% | SNB-75 CNS 91.4% | SNB-19 CNS 97.5% | U251 CNS 95% | PC-3 prostate 99.8% | SK-MEL-5 melanoma 98.8% | UACC-62 melanoma 95.2% | LOX IMVI melanoma 100% | SK-MEL-28 melanoma 96.7% | SK-MEL-2 melanoma 98.9% | EKVX NSCLC 92.6% | SN12C renal 99.7% | UO-31 renal 87.5% | TK-10 renal 93.4% | ACHN renal 103% | CAKI-1 renal 94.9% | A498 renal 101% | CCRF-CEM leukemia 94.5% | MOLT-4 leukemia 101%

C#CCC(C(=O)OCC)C(=O)OCC
inactive: HCT-15 colon 106% | HT29 colon 103% | SNB-75 CNS 90.5% | SNB-19 CNS 102% | U251 CNS 104% | PC-3 prostate 99.8% | SK-MEL-5 melanoma 105% | UACC-62 melanoma 101% | LOX IMVI melanoma 99.2% | SK-MEL-28 melanoma 109% | SK-MEL-2 melanoma 107% | EKVX NSCLC 95.1% | SN12C renal 109% | UO-31 renal 85% | TK-10 renal 98.7% | ACHN renal 102% | CAKI-1 renal 93.6% | A498 renal 94.6% | CCRF-CEM leukemia 104% | MOLT-4 leukemia 100%

C=C(C)[C@@H]1CC[C@]2(C(=O)NCCNCCNCCN)CC[C@]3(C)[C@H](CC[C@@H]4[C@@]5(C)CC[C@H](O)C(C)(C)[C@@H]5CC[C@]43C)[C@@H]12
active: HCT-15 colon -24.8% [100 µM] | HT29 colon -39.6% [100 µM] | SNB-75 CNS -79.3% [100 µM] | SNB-19 CNS -74.5% [100 µM] | U251 CNS -71.6% [100 µM] | PC-3 prostate 1.07% [100 µM] | SK-MEL-5 melanoma -90.1% [100 µM] | UACC-62 melanoma -100% [100 µM] | LOX IMVI melanoma -41% [100 µM] | SK-MEL-28 melanoma -98.7% [100 µM] | SK-MEL-2 melanoma -65.4% [100 µM] | EKVX NSCLC -11.4% [100 µM] | SN12C renal -53.7% [100 µM] | UO-31 renal -100% [100 µM] | TK-10 renal -67.3% [100 µM] | ACHN renal -100% [100 µM] | CAKI-1 renal -93.6% [100 µM] | A498 renal -32.6% [100 µM] | CCRF-CEM leukemia 5.18% [100 µM] | MOLT-4 leukemia 1.18% [100 µM]

C=C(C)[C@@H]1CC[C@]2(C(N)=O)CC[C@]3(C)[C@H](CC[C@@H]4[C@@]5(C)C/C(=C/c6cccnc6)C(=O)C(C)(C)[C@@H]5CC[C@]43C)[C@@H]12
inactive: HCT-15 colon 14.9% [100 µM] | SNB-75 CNS 40.6% [100 µM] | SNB-19 CNS 27.8% [100 µM] | PC-3 prostate 11.7% [100 µM] | EKVX NSCLC 21.2% [100 µM] | SN12C renal 18.5% [100 µM] | UO-31 renal 10.2% [100 µM] | TK-10 renal 23.5% [100 µM] | A498 renal 17.3% [100 µM]
active: HT29 colon -45.3% [100 µM] | U251 CNS 9.19% [100 µM] | SK-MEL-5 melanoma -61.9% [100 µM] | UACC-62 melanoma -1.04% [100 µM] | LOX IMVI melanoma -41.5% [100 µM] | SK-MEL-28 melanoma -8.42% [100 µM] | SK-MEL-2 melanoma -47.4% [100 µM] | ACHN renal 7.09% [100 µM] | CAKI-1 renal 8.38% [100 µM] | CCRF-CEM leukemia 7.08% [100 µM] | MOLT-4 leukemia 2.39% [100 µM]

O=C(N/N=C/c1ccc([N+](=O)[O-])cc1)c1ccc(Br)o1
active: UO-31 renal -17.5%
inactive: HCT-15 colon 94.5% | HT29 colon 106% | SNB-75 CNS 105% | SNB-19 CNS 90.2% | U251 CNS 101% | PC-3 prostate 87.1% | SK-MEL-5 melanoma 95.8% | UACC-62 melanoma 99.6% | LOX IMVI melanoma 98% | SK-MEL-28 melanoma 110% | SK-MEL-2 melanoma 33.6% | EKVX NSCLC 112% | SN12C renal 102% | TK-10 renal 131% | ACHN renal 107% | CAKI-1 renal 106% | A498 renal 116% | CCRF-CEM leukemia 99.5% | MOLT-4 leukemia 123%

O=C1CC(c2ccccc2)Cc2nc3ccc(Br)cc3cc21 (stereo not given)
inactive: HCT-15 colon 16% | SNB-75 CNS 36.6% | SNB-19 CNS 27.4% | U251 CNS 18.1% | PC-3 prostate 32% | UACC-62 melanoma 36.2% | LOX IMVI melanoma 31.5% | SK-MEL-28 melanoma 56.7% | SK-MEL-2 melanoma 45.2% | EKVX NSCLC 36.3% | SN12C renal 32.2% | UO-31 renal 41.4% | TK-10 renal 73.4% | ACHN renal 34.3% | CAKI-1 renal 30.7% | MOLT-4 leukemia 10.5%
active: HT29 colon 2.2% | SK-MEL-5 melanoma 2.1% | A498 renal -12.4% | CCRF-CEM leukemia 8.51%

CCN=Cc1c(O)c(O)c(C(C)C)c2cc(C)c(-c3c(C)cc4c(C(C)C)c(O)c(O)c(C=NCC)c4c3O)c(O)c12
inactive: HCT-15 colon 23.2% | HT29 colon 25% | SNB-75 CNS 57.7% | SNB-19 CNS 27.3% | U251 CNS 25.8% | PC-3 prostate 29.4% | SK-MEL-5 melanoma 95.4% | UACC-62 melanoma 76.8% | LOX IMVI melanoma 39.1% | SK-MEL-28 melanoma 74.9% | SK-MEL-2 melanoma 51.4% | EKVX NSCLC 30.5% | SN12C renal 54.9% | UO-31 renal 39.2% | TK-10 renal 43.5% | ACHN renal 24.4% | CAKI-1 renal 73.3% | A498 renal 69.5% | CCRF-CEM leukemia 20.1% | MOLT-4 leukemia 32.8%
